Z-score data for ten molecules are collected here from PubChem BioAssay.

A short description of this test: compound effects on lung adenocarcinoma cell viability – A549, calcein-AM fluorescence, 48 h, basal, profiling panel (AID 1162). Note: test concentration not given here. Particulars: higher = more signal.
`CCCCCCc1nc(C2CC2)cc2c1[Si](C(C)C)(C(C)C)OC2`: the z-score was -0.315.

As for `COc1ccc([Si](C)(C)[C@H]2[C@H](CCO)O[C@@]3(C(=O)N(Cc4cccc(N5C(=O)COc6ccccc65)c4)c4ccccc43)[C@@H]2C)cc1`, the z-score is -0.533.

Take `C=C(/C(=C/C[C@H](OC(=O)c1ccncc1)c1ccc(CO)o1)c1cc(C(=O)OC)ccc1OC)C(C)C`: the z-score was -0.762.

As to `COC(=O)[C@@]1(Cc2ccccc2N=[N+]=[N-])N=C(c2ccc(OCCCO)cc2)O[C@H]1c1ccccc1N=[N+]=[N-]`, the z-score is -1.53.

In the case of `O=C1O[C@H](c2ccccc2)[C@H](c2ccccc2)N2[C@H]1[C@@H](C(=O)Nc1nc3ccccc3s1)[C@]1(C(=O)Nc3ccccc31)[C@H]2c1ccc(OCCO)cc1`, the z-score was -0.52.

Consider `C=CCC(OC(C)=O)[C@@H]1[C@@H](N(Cc2cc3ccccc3o2)C(=O)c2ccc(C)cc2)c2cc(OCCCO)ccc2N1C(=O)Cc1ccc(OC)cc1` (stereo not given in full), for which the z-score is 1.09.

Consider `C[C@@H]1ON(c2ccc(C(=O)OC(C)(C)C)cc2)[C@H](c2ccc(O)cc2)[C@H]1C(=O)N1C(=O)OC[C@H]1Cc1ccccc1`, for which the z-score was -1.68.

Consider `C=CCNC(=O)[C@H]1[C@@H]2C(=O)O[C@@H](c3ccccc3)[C@@H](c3ccccc3)N2[C@@H](c2ccc(O)cc2)[C@]12C(=O)Nc1ccc(C#CC3(O)CCCCCC3)cc12`, for which the z-score is -0.0001.

Turning to `CCCC[C@@H]1C[C@H]1[C@@H](NC(=O)Cc1ccccc1)c1ccc(-c2ccccc2)cc1`, the z-score is -0.902.

For the molecule `C=C(COC)/C(=C/C[C@H](OC(=O)c1ccncc1)c1ccccc1OCCO)c1cnc2ccccc2c1`, the z-score was 0.265.
